Here are results for 17 compounds from paper PMC5540273 (PLoS ONE, 2017).

The Kd is a measure of binding affinity in units of concentration. Read a high Kd as weaker binding.

One experiment relates to T1, BIKE.
T1 construct: gene BMP2K

Another experiment deals with T2, BRK.
T2 construct: gene PTK6

For another experiment, the system named is T3, CDC2L5.
T3 construct: gene CDK13
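Also: kd values determined as follow-up on hits from a single-replicate KINOMEscan panel screen.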

As to `O=S(=O)(c1ccc(-c2ccnc3[nH]ccc23)cc1)N1CCCC1` [GSK846226], binding in the experiment with BIKE was characterised by a dissociation constant (Kd) of 7.2 µM. This lies in the single-digit micromolar range.

`Cc1ccc(NC(=O)Nc2cccc(C(F)(F)F)c2)cc1` [GSK955403]: the Kd in the experiment on BMPR1A is more than 10 µM.

For the compound `O=C1NC(=O)C(N2CCc3ccccc32)=C1c1ccccc1Cl` [SB-373598], the Kd in the experiment with BMPR2 is more than 10 µM.

The compound `NC(=O)c1nnc2ccccc2c1N` showed a Kd in the experiment on BMX of more than 10 µM.

For `O=C(O)COc1ncnc2cc(-c3ccc4[nH]ncc4c3)sc12`, the Kd in the experiment with BRK is more than 10 µM.

Consider `Cc1c(O)cccc1Nc1ccnc2ccc(C(F)(F)F)cc12.Cl` [GW466413], for which binding in the experiment with BRK was put at a Kd of 0.19 µM.

In the case of `CN(C)CCN(C)C(=O)c1cc(-c2ccncc2)c(-c2ccc(Cl)c(O)c2)o1.Cl.Cl` [SB-710397], the Kd in the experiment with BUB1 came out at 0.39 µM.

In the experiment on BUB1, `Cl.Oc1ccc(-c2nc(-c3ccccc3)[nH]c2-c2ccncc2)cc1` [SB-428218] registered a Kd of 0.56 µM.

Compound `Cc1c(Cn2ccn3c(=O)cc(N4CCOCC4)nc23)cccc1C(F)(F)F` [GSK2289044] returned a Kd in the experiment with CAMK2A of more than 10 µM.

The compound `Cc1cccc(-c2nc(C)cc(Nc3ccncc3)n2)n1` [GSK257997] registered a Kd with CAMK2D of more than 10 µM.

For the compound `Cc1cc(-c2ccc3c(c2)CC[C@@H](N[C@@H](C)c2ccccc2)C3)cnc1N.Cl` [GW412617], the Kd with CAMK2D is more than 10 µM.

Turning to `CC(C)(C)c1ccc(C(=O)Nc2cn3cc(Cl)ccc3n2)cc1`, the Kd with CAMKK1 was more than 10 µM.

Turning to `CCn1c(-c2ccccn2)nc2cnccc21` [SB-736398], the Kd in the experiment with CDC2L5 was more than 10 µM.

In the experiment on CDC2L5, `CCCc1ccc(S(=O)(=O)NC2CCN(c3ccnc(Nc4ccc(F)cc4)n3)C2)cc1` (stereo not drawn) [GSK1379715] gave a Kd of more than 10 µM.

`O=C(Nc1n[nH]c2nc(-c3nccs3)c(Br)cc12)C1CC1` [SB-742251] registered a Kd with CDK2 of 0.35 µM.

`O=C(Nc1n[nH]c2nc(-c3nccs3)c(Br)cc12)C1CCCC1` [SB-742609]: the Kd amounted to 0.28 µM in the experiment with CDK2 and 4.2 µM in the experiment on CDK4.

`O=C(Nc1n[nH]c2cc(-c3cccc(F)c3F)ccc12)C1CC1` [SB-733894]: in the experiment with CDK8, the Kd was more than 10 µM.
